MazEF act: increases E. coli MazEF RNase cleavage of RNA; FAM/BHQ RNA-DNA oligo cleavage fluorescence, 5 h; activation, % at 20 µM; hit rate 0.32% among 350,000; in the data active = activation above about 50%
Target sequence (P0AE70 whole entry, looked up): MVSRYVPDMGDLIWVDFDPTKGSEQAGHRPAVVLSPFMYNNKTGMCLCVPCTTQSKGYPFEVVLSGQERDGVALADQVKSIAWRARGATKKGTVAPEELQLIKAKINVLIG
BoNT F protease: blocks Botulinum neurotoxin F light chain protease. Multiplex microsphere protease cleavage assay, flow cytometry. inhibition, % at 10 µM. hit rate 0.22% among 360,000; in the data active = inhibition above about 35%, passing the limit was not always enough; inconclusive = no clear call, values can overlap the other calls
Autofluor counter: compound fluorescence in toxin protease inhibitor counterscreen | hit rate 3.1% among 360,000 | fluorescence intensity (test concentration not listed) | compound autofluorescence counterscreen, microsphere flow cytometry; active compounds read high; in the data active = fluorescence intensity above about 16000; inconclusive = no clear call, values can overlap the other calls
Vc quorum ag: quorum light induction in luxS cqsA deficient V. cholerae. V. cholerae BH1578 lux reporter, luminescence, 6 h. activation, % at 18.7 µM. hit rate 0.16% among 350,000; in the data active = activation mostly above about 9.7%, no sharp cut-off; inconclusive = no clear call, values can overlap the other calls; inactive = mostly below about 3.7%
BoNT-A LC inh2: blocks Botulinum neurotoxin A light chain protease. multiplex microsphere protease substrate cleavage, flow cytometry. inhibition, % at 10 µM. hit rate 0.17% among 360,000
Anthrax LF prot: inhibitors of Bacillus anthracis lethal factor protease. AID 588501. multiplex microsphere protease cleavage assay, LF. hit rate 0.12% among 360,000. inhibition, % at 10 µM. P15917
Large screens that a line does not name were inactive. This is a sample that favours compounds with a hit; in the whole collection about 3.9% have one here. Cut-off read from the data, not from the text of the source, unless noted: active = inhibition above about 30%; inconclusive = no clear call, values can overlap the other calls; inactive = below that.

CC1CN(C(=O)c2cccc(C(=O)N3CC(C)OC(C)C3)c2)CC(C)O1 (centres undefined)	none
CCOc1ccccc1C(=O)N(CN1CCCC1=O)c1cccc(Cl)c1	Autofluor counter 21571, BoNT-A LC inh2 inconclusive
Cc1cccc(N2C(=O)C3C4C=CC(C4)C3C2=O)c1 (centres undefined)	none
Cc1c(C(=O)O)oc2c1/C(=N\O)CCC2	none
Cc1ccc(N(CC(O)CN2C(=O)NC(C)(C)C2=O)S(=O)(=O)c2ccc(C)cc2)cc1 (centres undefined)	none
CC(NC(=O)c1ccncc1)C(C)(C)C (centres undefined)	Autofluor counter 21180
O=C(CN1CCC(NC(=O)c2ccc(F)cc2)CC1)NCc1ccccc1F	Autofluor counter 17206
Cc1ccc(Cl)cc1NC(=O)Nn1cnnc1	none
CCOC(=O)c1[nH]c(C)c(/C(O)=C2\C(=O)C(=O)N(CCN(C)C)C2c2ccc(C)o2)c1C (centres undefined)	Autofluor counter 21142
O=C1CCCN1CC(O)CS(=O)(=O)c1ccc(Cl)cc1 (centres undefined)	Autofluor counter 22765
Cc1ccc(-n2c(Cc3cccn3C)nnc2SCC(=O)NCc2ccc3c(c2)OCO3)cc1	Autofluor counter 21493
COc1ccc(-c2cc(C(=O)N3CCN(c4ccccn4)CC3)c3ccccc3n2)cc1	none
Cc1ccc(S(=O)(=O)N(C)C[C@@H]2OCc3cn(nn3)CCCC(=O)N([C@H](C)CO)C[C@H]2C)cc1	none (no result: MazEF act, Vc quorum ag)
CCNc1nc(NC(C)C)nc(NS(=O)(=O)c2ccc(N)cc2)n1	Autofluor counter 17274
CC(C)NC(=O)Cn1cc(C(=O)c2ccccc2)c2ccccc21	none (no result: BoNT F protease, Autofluor counter, BoNT-A LC inh2, Anthrax LF prot)
Cc1cc(Cl)ccc1Oc1nc(-c2ccc(F)cc2)ccc1C#N	Autofluor counter 22004, BoNT-A LC inh2 inconclusive
COc1ccc(OCC(=O)Nc2ccccc2OC(F)F)cc1	none
O=c1[nH]c2ccc(S(=O)(=O)N3CCN(Cc4ccccc4)CC3)cc2[nH]c1=O	Autofluor counter 21331
Cc1[nH]n(-c2ccccc2)c(=O)c1C=Nc1cccc(F)c1	none
Cc1cc(C)c(S(=O)(=O)N2C[C@H]3CON(C)[C@H]3C[C@H]2c2ccc(N3CCCCC3)cc2)c(C)c1	Autofluor counter 34680 (no result: MazEF act, Vc quorum ag)
Cc1ccc(Cn2c(C3CCCN3c3nc(-c4cc(Cl)c(N)c(Cl)c4)cs3)nc3cc(Cl)c(Cl)cc32)cc1 (centres undefined)	none
CC(C)(C)Nc1nc(N2CCCC2)nc(N2CCCC2)n1	Vc quorum ag 17
Cc1ccc(C)c(NC(=O)c2ccc(N(C)S(C)(=O)=O)cc2)c1	Autofluor counter 20420
CN1CCN(C(=O)c2cc(Cl)cc(Cl)c2)CC1	BoNT F protease inconclusive
NC(=O)C1CCN(c2ccc(S(=O)(=O)N3CCCCC3)cn2)CC1	none
COc1ccc(-c2ncccc2O)cc1	none
O=C(c1cc2c(s1)CCCC2)N1CCN(C(=O)C2CCCO2)CC1 (centres undefined)	none
CCOCCc1nnc(NC(=O)Cc2ccc(Br)cc2)s1	Autofluor counter 23584
COc1ccc(OCC(=O)N2CCN(c3nnc(-c4ccc(C)cc4)c4ccccc34)CC2)cc1	BoNT F protease inconclusive
CC(Oc1ccc(Cl)cc1Cl)c1nc(-c2ccc(NC(=O)c3ccncc3)cc2)no1 (centres undefined)	Autofluor counter 21041
COc1ccc(-c2nc3ccccn3c2Cl)cc1	none
O=C1c2ccccc2S(=O)(=O)N1CC(O)COc1ccc(Br)cc1 (centres undefined)	Autofluor counter 16210
CSc1ccccc1NC(=O)c1cc(-c2cccs2)on1	Autofluor counter 24196, BoNT-A LC inh2 inconclusive
O=C(NC1CC2CCCC(C1)N2C(=O)Nc1ccc(F)cc1)c1ccccc1 (centres undefined)	none
Cc1ccc(Nc2nc(-c3ccc(S(=O)(=O)N4CCCC4)cc3)cs2)cc1C	Autofluor counter 25361
O=C(Nc1nonc1-c1ccc(Cl)cc1)c1ccccc1	none
Cc1cccc(N2CCN(C(=O)COc3ccc4c(C)cc(=O)oc4c3C)CC2)c1C	none
C=CCSC1=N/C(=C\c2cc(OC)c3c(c2)OCO3)C(=O)S1	MazEF act 518
Cc1ccc(OCCn2cc(/C(N)=N/O)c3ccccc32)cc1C	Autofluor counter 17016
CCc1nnc(NC(=O)CN2CC(C)OC(C)C2)s1 (centres undefined)	BoNT F protease 34
COc1ccc(-c2c(NC(=O)CC(C)C)n(C)c3ccccc3c2=O)cc1OC	Anthrax LF prot 33
NC(=O)c1cnn2c(C(F)(F)F)cc(-c3ccccc3)nc12	none
NC(=O)CSc1cn(Cc2ccccc2)c2ccccc12	none
CC1(C(=O)Nc2ccc(Cl)c(Cl)c2)CCN1C(=O)CCC1CCCC1 (centres undefined)	none (no result: MazEF act)
Cc1ccc(S(=O)(=O)NCC(=O)NC2CCCC2)cc1	Autofluor counter 23092
